Measurements published in the supplement of paper PMC10037445.
Over roughly 2,900 compounds, “NF-kB SEAP reporter activity, fold change vs agonist alone” has its median near 0.99; the highest 2% begin near 2.6. This is one part of a sample in which the highest values are shown more often than they occur.

What was measured:
RAW-Dual [1] = test: NF-kB SEAP reporter activity, fold change vs agonist alone; cytotoxicity flag (confluency mask): not cytotoxic; higher = enhanced NF-kB activity
Summary of the method: (§1)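 RAW-Dual macrophages were seeded in DMEM at 50,000 cells/well in 384-well plates, given 50 nL of library stock by pin tool, and given a PRR agonist 1 h later. Plates were held at 37 °C, 5% CO2 for 20 hours, after which supernatant was read for IRF by QuantiLuc luminescence and for NF-κB by QuantiBlue absorbance at 620 nm. Reporter activity is expressed as fold change over wells that received agonist alone. A well was called cytotoxic when IncuCyte confluency fell below 70% of agonist controls in both mask sets.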

RAW-Dual [2] = test: NF-kB SEAP reporter activity, fold change vs agonist alone; higher = enhanced NF-kB activity
Summary of the method: as §1

RAW-Dual [3] = test: NF-kB SEAP reporter activity, fold change vs agonist alone; cytotoxicity flag (confluency mask): cytotoxic (confluency <70% of control); higher = enhanced NF-kB activity
Summary of the method: as §1

[4] = agonist: ODN 1826 (TLR9) 0.5 ug/mL
[5] = agonist: Pam2CSK4 (TLR2/6) 0.1 ug/mL
[6] = agonist: Pam3CSK4 (TLR2/1) 0.1 ug/mL
[7] = library stock concentration (final ~1000-fold dilution): 10 mM, cytotoxicity flag (confluency mask): not cytotoxic, agonist: Imiquimod (TLR7) […]
[8] = library stock concentration (final ~1000-fold dilution): 10 mM, cytotoxicity flag (confluency mask): not cytotoxic, agonist: MPLA (TLR4) […]
[9] = library stock concentration (final ~1000-fold dilution): 10 mM, cytotoxicity flag (confluency mask): cytotoxic (confluency <70% of control), agonist: Imiquimod (TLR7) […]
[10] = library stock concentration (final ~1000-fold dilution): 10 mM, cytotoxicity flag (confluency mask): cytotoxic (confluency <70% of control), agonist: MPLA (TLR4) […]

For `CCOC1OC(=O)CC1NC(=O)C1CCCN1C(=O)C(NC(=O)c1ccc(N)c(Cl)c1)C(C)(C)C` (stereo not drawn) (library stock concentration (final ~1000-fold dilution): 10 mM), the “NF-kB SEAP reporter activity” value (RAW-Dual [1]; agonist: LPS (TLR4) 0.1 ug/mL) was 0.973, the “NF-kB SEAP reporter activity” value (RAW-Dual [1]; [4]) was 1 and the “NF-kB SEAP reporter activity” value (RAW-Dual [1]; [5]) was 1. For the same compound, the “NF-kB SEAP reporter activity” value (RAW-Dual [1]; [6]) was 0.976.
With `CCOC1OC(=O)CC1NC(=O)C1CCCN1C(=O)C(NC(=O)c1ccc(N)c(Cl)c1)C(C)(C)C` (stereo not drawn) the “NF-kB SEAP reporter activity” value (RAW-Dual [2]; [7]) was 0.911 and the “NF-kB SEAP reporter activity” value (RAW-Dual [2]; [8]) was 0.995.
`N#CC1CC2CC2N1C(=O)C(N)C12CC3CC(CC(O)(C3)C1)C2` (stereo not drawn) (library stock concentration (final ~1000-fold dilution): 10 mM) was tested, and the “NF-kB SEAP reporter activity” value (RAW-Dual [1]; agonist: LPS (TLR4) 0.1 ug/mL) was 1.1, the “NF-kB SEAP reporter activity” value (RAW-Dual [1]; [4]) was 0.964 and the “NF-kB SEAP reporter activity” value (RAW-Dual [1]; [5]) was 0.892. For the same compound, the “NF-kB SEAP reporter activity” value (RAW-Dual [1]; [6]) was 1.05.
In the case of `N#CC1CC2CC2N1C(=O)C(N)C12CC3CC(CC(O)(C3)C1)C2` (stereo not drawn), the “NF-kB SEAP reporter activity” value (RAW-Dual [2]; [7]) is reported as 0.914 and the “NF-kB SEAP reporter activity” value (RAW-Dual [2]; [8]) is reported as 0.875.
For `CCn1c(-c2nonc2N)nc2c(C#CC(C)(C)O)ncc(OCC3CCCNC3)c21` (stereo not drawn), the “NF-kB SEAP reporter activity” value (RAW-Dual [2]; [7]) was 1.87 and the “NF-kB SEAP reporter activity” value (RAW-Dual [2]; [8]) was 1.95.
With `CCn1c(-c2nonc2N)nc2c(C#CC(C)(C)O)ncc(OCC3CCCNC3)c21` (stereo not drawn) (library stock concentration (final ~1000-fold dilution): 10 mM) the “NF-kB SEAP reporter activity” value (RAW-Dual [1]; agonist: LPS (TLR4) 0.1 ug/mL) was 1.91, the “NF-kB SEAP reporter activity” value (RAW-Dual [1]; [4]) was 0.943 and the “NF-kB SEAP reporter activity” value (RAW-Dual [1]; [5]) was 1.73. The “NF-kB SEAP reporter activity” value (RAW-Dual [1]; [6]) was 1.89.
In the case of `CC(C)Cc1ccc(C(C)C(=O)O)cc1.NCCCCC(N)C(=O)O` (stereo not drawn), the “NF-kB SEAP reporter activity” value (RAW-Dual [2]; library stock concentration (final ~1000-fold dilution): 10 mM water, cytotoxicity flag (confluency mask): not cytotoxic, agonist: Imiquimod (TLR7) […]) is reported as 0.969 and the “NF-kB SEAP reporter activity” value (RAW-Dual [2]; library stock concentration (final ~1000-fold dilution): 10 mM water, cytotoxicity flag (confluency mask): not cytotoxic, agonist: MPLA (TLR4) […]) is reported as 1.08.
In the case of `CC(C)Cc1ccc(C(C)C(=O)O)cc1.NCCCCC(N)C(=O)O` (stereo not drawn) (library stock concentration (final ~1000-fold dilution): 10 mM water), the “NF-kB SEAP reporter activity” value (RAW-Dual [1]; agonist: LPS (TLR4) 0.1 ug/mL) is reported as 1.42, the “NF-kB SEAP reporter activity” value (RAW-Dual [1]; [4]) is reported as 1.2 and the “NF-kB SEAP reporter activity” value (RAW-Dual [1]; [5]) is reported as 1.54. The “NF-kB SEAP reporter activity” value (RAW-Dual [1]; [6]) was 1.39.
In the case of `CCCCc1nc2cc(/C=C/C(=O)NO)ccc2n1CCN(CC)CC` (library stock concentration (final ~1000-fold dilution): 10 mM), the “NF-kB SEAP reporter activity” value (RAW-Dual [3]; agonist: LPS (TLR4) 0.1 ug/mL) is reported as 4.93, the “NF-kB SEAP reporter activity” value (RAW-Dual [3]; [4]) is reported as 1.54 and the “NF-kB SEAP reporter activity” value (RAW-Dual [3]; [5]) is reported as 0.93. The “NF-kB SEAP reporter activity” value (RAW-Dual [3]; [6]) was 1.99.
`CCCCc1nc(-c2ccc(OCCCN(CC)CC)cc2)cn1-c1ccc(Oc2ccc(Cl)cc2)cc1` was tested, and the “NF-kB SEAP reporter activity” value (RAW-Dual [2]; [9]) was 1.53 and the “NF-kB SEAP reporter activity” value (RAW-Dual [2]; [10]) was 1.02.
With `CCCCc1nc(-c2ccc(OCCCN(CC)CC)cc2)cn1-c1ccc(Oc2ccc(Cl)cc2)cc1` (library stock concentration (final ~1000-fold dilution): 10 mM) the “NF-kB SEAP reporter activity” value (RAW-Dual [3]; agonist: LPS (TLR4) 0.1 ug/mL) was 0.281, the “NF-kB SEAP reporter activity” value (RAW-Dual [3]; [4]) was 0.683 and the “NF-kB SEAP reporter activity” value (RAW-Dual [3]; [5]) was 0.225. The “NF-kB SEAP reporter activity” value (RAW-Dual [3]; [6]) was 0.192.
In the case of `CCCCc1nc2cc(/C=C/C(=O)NO)ccc2n1CCN(CC)CC`, the “NF-kB SEAP reporter activity” value (RAW-Dual [2]; [9]) is reported as 2.43 and the “NF-kB SEAP reporter activity” value (RAW-Dual [2]; [10]) is reported as 2.67.
`CN1C2CCC1CC(OC(c1ccccc1)c1ccccc1)C2.CS(=O)(=O)O` (stereo not drawn) (library stock concentration (final ~1000-fold dilution): 10 mM) was tested, and the “NF-kB SEAP reporter activity” value (RAW-Dual [1]; agonist: LPS (TLR4) 0.1 ug/mL) was 1.24, the “NF-kB SEAP reporter activity” value (RAW-Dual [1]; [4]) was 0.721 and the “NF-kB SEAP reporter activity” value (RAW-Dual [1]; [5]) was 0.896. For the same compound, the “NF-kB SEAP reporter activity” value (RAW-Dual [1]; [6]) was 1.02.
For `CN1C2CCC1CC(OC(c1ccccc1)c1ccccc1)C2.CS(=O)(=O)O` (stereo not drawn), the “NF-kB SEAP reporter activity” value (RAW-Dual [2]; [7]) was 1.89 and the “NF-kB SEAP reporter activity” value (RAW-Dual [2]; [8]) was 1.29.
`CC(NC(=O)CCC(F)(F)F)C(=O)NC1C(=O)N(CCO)c2ncccc2-c2ccccc21` (stereo not drawn) (library stock concentration (final ~1000-fold dilution): 10 mM) was tested, and the “NF-kB SEAP reporter activity” value (RAW-Dual [1]; agonist: LPS (TLR4) 0.1 ug/mL) was 1.05, the “NF-kB SEAP reporter activity” value (RAW-Dual [1]; [4]) was 0.863 and the “NF-kB SEAP reporter activity” value (RAW-Dual [1]; [5]) was 0.99. The “NF-kB SEAP reporter activity” value (RAW-Dual [1]; [6]) was 1.16.
In the case of `CC(NC(=O)CCC(F)(F)F)C(=O)NC1C(=O)N(CCO)c2ncccc2-c2ccccc21` (stereo not drawn), the “NF-kB SEAP reporter activity” value (RAW-Dual [2]; [7]) is reported as 0.822 and the “NF-kB SEAP reporter activity” value (RAW-Dual [2]; [8]) is reported as 1.06.
In the case of `CNCCCC12CCC(c3ccccc31)c1ccccc12.Cl`, the “NF-kB SEAP reporter activity” value (RAW-Dual [2]; [7]) is reported as 1.4 and the “NF-kB SEAP reporter activity” value (RAW-Dual [2]; [8]) is reported as 1.37.
`CNCCCC12CCC(c3ccccc31)c1ccccc12.Cl` (library stock concentration (final ~1000-fold dilution): 10 mM) was tested, and the “NF-kB SEAP reporter activity” value (RAW-Dual [1]; agonist: LPS (TLR4) 0.1 ug/mL) was 1.55, the “NF-kB SEAP reporter activity” value (RAW-Dual [1]; [4]) was 0.443 and the “NF-kB SEAP reporter activity” value (RAW-Dual [1]; [5]) was 0.537. The “NF-kB SEAP reporter activity” value (RAW-Dual [1]; [6]) was 0.603.
In the case of `CC(=O)c1ccc2c(c1)c1cc(C(C)=O)ccc1n2CCNC(C)C.Cl` (library stock concentration (final ~1000-fold dilution): 10 mM), the “NF-kB SEAP reporter activity” value (RAW-Dual [3]; agonist: LPS (TLR4) 0.1 ug/mL) is reported as 0.329, the “NF-kB SEAP reporter activity” value (RAW-Dual [3]; [4]) is reported as 0.209 and the “NF-kB SEAP reporter activity” value (RAW-Dual [3]; [5]) is reported as 0.0686. The “NF-kB SEAP reporter activity” value (RAW-Dual [3]; [6]) was 0.155.
With `CC(=O)c1ccc2c(c1)c1cc(C(C)=O)ccc1n2CCNC(C)C.Cl` the “NF-kB SEAP reporter activity” value (RAW-Dual [2]; [9]) was 0.156 and the “NF-kB SEAP reporter activity” value (RAW-Dual [2]; [10]) was 0.26.
`CC1(C)OC2COC3(COS(N)(=O)=O)OC(C)(C)OC3C2O1` (stereo not drawn) was tested, and the “NF-kB SEAP reporter activity” value (RAW-Dual [2]; [7]) was 0.928 and the “NF-kB SEAP reporter activity” value (RAW-Dual [2]; [8]) was 0.824.
With `CC1(C)OC2COC3(COS(N)(=O)=O)OC(C)(C)OC3C2O1` (stereo not drawn) (library stock concentration (final ~1000-fold dilution): 10 mM) the “NF-kB SEAP reporter activity” value (RAW-Dual [1]; agonist: LPS (TLR4) 0.1 ug/mL) was 0.898, the “NF-kB SEAP reporter activity” value (RAW-Dual [1]; [4]) was 1.01 and the “NF-kB SEAP reporter activity” value (RAW-Dual [1]; [5]) was 0.955. The “NF-kB SEAP reporter activity” value (RAW-Dual [1]; [6]) was 1.12.
In the case of `COc1c(O)c(C)cc2c1C(=O)c1c(O)cccc1C2=O` (library stock concentration (final ~1000-fold dilution): 10 mM), the “NF-kB SEAP reporter activity” value (RAW-Dual [1]; agonist: LPS (TLR4) 0.1 ug/mL) is reported as 1.19, the “NF-kB SEAP reporter activity” value (RAW-Dual [1]; [4]) is reported as 1.02 and the “NF-kB SEAP reporter activity” value (RAW-Dual [1]; [5]) is reported as 1.04. For the same compound, the “NF-kB SEAP reporter activity” value (RAW-Dual [1]; [6]) was 1.01.
With `COc1ccc(S(=O)(=O)Nc2cc(-c3c(O)ccc4ccccc34)c(O)c3ccccc23)cc1` the “NF-kB SEAP reporter activity” value (RAW-Dual [2]; [7]) was 1.17 and the “NF-kB SEAP reporter activity” value (RAW-Dual [2]; [8]) was 1.61.
`COc1c(O)c(C)cc2c1C(=O)c1c(O)cccc1C2=O` was tested, and the “NF-kB SEAP reporter activity” value (RAW-Dual [2]; [7]) was 0.981 and the “NF-kB SEAP reporter activity” value (RAW-Dual [2]; [8]) was 1.08.
`COc1ccc(S(=O)(=O)Nc2cc(-c3c(O)ccc4ccccc34)c(O)c3ccccc23)cc1` (library stock concentration (final ~1000-fold dilution): 10 mM) was tested, and the “NF-kB SEAP reporter activity” value (RAW-Dual [1]; agonist: LPS (TLR4) 0.1 ug/mL) was 4.3, the “NF-kB SEAP reporter activity” value (RAW-Dual [1]; [4]) was 1.09 and the “NF-kB SEAP reporter activity” value (RAW-Dual [1]; [5]) was 1.29. For the same compound, the “NF-kB SEAP reporter activity” value (RAW-Dual [1]; [6]) was 1.38.
